Assay [1] addresses T1, Serine/threonine-protein kinase Nek9 (Homo sapiens) (UniProt Q8TD19).
T1 sequence (whole entry): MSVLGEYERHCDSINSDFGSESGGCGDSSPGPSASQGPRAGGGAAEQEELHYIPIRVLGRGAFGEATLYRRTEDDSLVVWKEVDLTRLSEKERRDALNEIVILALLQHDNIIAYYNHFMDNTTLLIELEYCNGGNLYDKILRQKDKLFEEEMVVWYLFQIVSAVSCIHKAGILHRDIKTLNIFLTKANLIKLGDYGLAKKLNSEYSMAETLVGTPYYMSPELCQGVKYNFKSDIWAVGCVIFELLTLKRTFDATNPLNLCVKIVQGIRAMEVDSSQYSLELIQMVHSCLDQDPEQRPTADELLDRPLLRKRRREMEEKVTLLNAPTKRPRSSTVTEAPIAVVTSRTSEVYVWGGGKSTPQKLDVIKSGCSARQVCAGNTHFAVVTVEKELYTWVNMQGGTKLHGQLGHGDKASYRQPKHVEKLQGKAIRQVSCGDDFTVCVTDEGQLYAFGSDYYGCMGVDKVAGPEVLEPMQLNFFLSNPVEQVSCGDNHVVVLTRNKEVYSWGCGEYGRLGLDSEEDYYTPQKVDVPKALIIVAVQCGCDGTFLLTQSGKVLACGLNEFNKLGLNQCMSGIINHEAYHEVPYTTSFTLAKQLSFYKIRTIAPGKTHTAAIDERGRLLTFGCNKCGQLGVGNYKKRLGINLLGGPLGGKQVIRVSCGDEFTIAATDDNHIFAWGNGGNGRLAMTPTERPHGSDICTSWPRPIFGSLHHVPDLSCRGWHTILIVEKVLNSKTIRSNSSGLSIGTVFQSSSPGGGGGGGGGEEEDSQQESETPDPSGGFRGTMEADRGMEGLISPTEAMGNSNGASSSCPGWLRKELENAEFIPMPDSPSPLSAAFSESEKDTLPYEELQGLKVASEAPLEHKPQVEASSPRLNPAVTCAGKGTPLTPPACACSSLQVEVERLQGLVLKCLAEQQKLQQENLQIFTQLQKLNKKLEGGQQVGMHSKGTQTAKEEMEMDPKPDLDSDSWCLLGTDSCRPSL
As to conditions: at 1 µM.

The target of assay [2] is Serine/threonine-protein kinase PLK1 (Homo sapiens) (UniProt P53350). The note with it: at 0.1 µM.
For assay [3] the target is unchanged. As to conditions: at 1 µM.
In assay [4] the target is T2, Dual specificity protein kinase TTK (Homo sapiens) (UniProt P33981).
T2 sequence (whole entry): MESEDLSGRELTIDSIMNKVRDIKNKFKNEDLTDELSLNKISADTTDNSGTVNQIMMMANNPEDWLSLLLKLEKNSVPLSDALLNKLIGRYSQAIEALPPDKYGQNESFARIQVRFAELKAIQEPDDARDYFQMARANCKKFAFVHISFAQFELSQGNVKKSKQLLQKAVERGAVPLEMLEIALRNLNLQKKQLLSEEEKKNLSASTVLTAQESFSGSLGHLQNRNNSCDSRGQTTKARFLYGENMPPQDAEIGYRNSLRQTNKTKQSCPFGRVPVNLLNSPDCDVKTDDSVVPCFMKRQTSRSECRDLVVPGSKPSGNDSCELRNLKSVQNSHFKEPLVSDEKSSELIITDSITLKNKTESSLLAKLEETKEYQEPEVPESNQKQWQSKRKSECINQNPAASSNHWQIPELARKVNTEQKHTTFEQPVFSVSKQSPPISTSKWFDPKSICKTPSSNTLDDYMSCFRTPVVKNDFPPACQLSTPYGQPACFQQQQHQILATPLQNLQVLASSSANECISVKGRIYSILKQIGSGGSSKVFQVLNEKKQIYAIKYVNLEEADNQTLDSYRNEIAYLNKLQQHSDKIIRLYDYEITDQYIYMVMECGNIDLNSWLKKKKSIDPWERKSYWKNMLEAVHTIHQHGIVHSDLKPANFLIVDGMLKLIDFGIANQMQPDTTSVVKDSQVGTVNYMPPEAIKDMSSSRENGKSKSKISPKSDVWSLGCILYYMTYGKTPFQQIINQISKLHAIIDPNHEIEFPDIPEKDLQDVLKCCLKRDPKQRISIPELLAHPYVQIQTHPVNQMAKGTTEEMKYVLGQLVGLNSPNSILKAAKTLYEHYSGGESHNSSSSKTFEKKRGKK
The note with it: at 0.1 µM.

Assay [5] deals with T3, Receptor-type tyrosine-protein kinase FLT3 (Homo sapiens), P36888 [D835Y].
T3 sequence (whole entry): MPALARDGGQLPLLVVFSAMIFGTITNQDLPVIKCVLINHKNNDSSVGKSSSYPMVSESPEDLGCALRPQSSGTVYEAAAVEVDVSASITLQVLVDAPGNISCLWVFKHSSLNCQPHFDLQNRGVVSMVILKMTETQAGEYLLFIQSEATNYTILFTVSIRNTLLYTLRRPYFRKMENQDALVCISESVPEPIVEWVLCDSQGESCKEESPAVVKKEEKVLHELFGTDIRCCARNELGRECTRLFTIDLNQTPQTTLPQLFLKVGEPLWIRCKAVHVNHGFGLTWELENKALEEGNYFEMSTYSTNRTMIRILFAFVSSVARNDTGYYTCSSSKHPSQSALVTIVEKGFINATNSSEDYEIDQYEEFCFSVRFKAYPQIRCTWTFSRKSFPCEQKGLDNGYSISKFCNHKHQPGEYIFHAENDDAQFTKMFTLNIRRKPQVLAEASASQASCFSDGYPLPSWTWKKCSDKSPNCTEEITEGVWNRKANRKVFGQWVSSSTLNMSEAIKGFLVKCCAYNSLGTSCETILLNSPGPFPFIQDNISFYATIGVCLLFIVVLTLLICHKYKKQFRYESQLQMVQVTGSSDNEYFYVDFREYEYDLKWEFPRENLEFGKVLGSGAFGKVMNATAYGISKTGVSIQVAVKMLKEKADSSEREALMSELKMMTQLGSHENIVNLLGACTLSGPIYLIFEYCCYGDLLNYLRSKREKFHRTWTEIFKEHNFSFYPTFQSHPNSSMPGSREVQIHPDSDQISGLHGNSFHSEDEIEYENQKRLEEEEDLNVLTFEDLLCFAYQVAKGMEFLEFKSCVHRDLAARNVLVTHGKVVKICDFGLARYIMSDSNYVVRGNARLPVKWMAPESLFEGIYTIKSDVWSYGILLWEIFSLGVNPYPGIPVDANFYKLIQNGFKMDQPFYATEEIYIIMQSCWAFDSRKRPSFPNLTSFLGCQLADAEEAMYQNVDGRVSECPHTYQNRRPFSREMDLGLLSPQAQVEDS
As to conditions: at 1 µM.

Assay [6] addresses Vascular endothelial growth factor receptor 3 (Homo sapiens) (UniProt P35916). The note with it: at 1 µM.
For assay [7], the target named is Macrophage colony-stimulating factor 1 receptor (Homo sapiens) (UniProt P07333). As to conditions: at 0.1 µM.
The target is the same in assay [8]. As to conditions: at 1 µM.
For assay [9], the target named is Tyrosine-protein kinase Fyn (Homo sapiens) (UniProt P06241). The note with it: at 0.1 µM.
Assay [10] shares this target. The note with it: at 1 µM.
Assay [11] concerns the target Tyrosine-protein kinase HCK (Homo sapiens) (UniProt P08631). As to conditions: at 0.1 µM.
The target is the same in assay [12]. The note with it: at 1 µM.
Assay [13] deals with Insulin-like growth factor 1 receptor (Homo sapiens) (UniProt P08069). As to conditions: at 1 µM.
Assay [14] deals with Insulin receptor (Homo sapiens) (UniProt P06213). The note with it: at 0.1 µM.
Assay [15] has the same target. As to conditions: at 1 µM.
Assay [16] concerns the target Insulin receptor-related protein (Homo sapiens) (UniProt P14616). The note with it: at 0.1 µM.
The target is the same in assay [17]. As to conditions: at 1 µM.
The target in assay [18] is T4, Tyrosine-protein kinase ITK/TSK (Homo sapiens) (UniProt Q08881).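 Also: mean percent inhibition of ITK from the GSK PKIS screen.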
T4 sequence (whole entry): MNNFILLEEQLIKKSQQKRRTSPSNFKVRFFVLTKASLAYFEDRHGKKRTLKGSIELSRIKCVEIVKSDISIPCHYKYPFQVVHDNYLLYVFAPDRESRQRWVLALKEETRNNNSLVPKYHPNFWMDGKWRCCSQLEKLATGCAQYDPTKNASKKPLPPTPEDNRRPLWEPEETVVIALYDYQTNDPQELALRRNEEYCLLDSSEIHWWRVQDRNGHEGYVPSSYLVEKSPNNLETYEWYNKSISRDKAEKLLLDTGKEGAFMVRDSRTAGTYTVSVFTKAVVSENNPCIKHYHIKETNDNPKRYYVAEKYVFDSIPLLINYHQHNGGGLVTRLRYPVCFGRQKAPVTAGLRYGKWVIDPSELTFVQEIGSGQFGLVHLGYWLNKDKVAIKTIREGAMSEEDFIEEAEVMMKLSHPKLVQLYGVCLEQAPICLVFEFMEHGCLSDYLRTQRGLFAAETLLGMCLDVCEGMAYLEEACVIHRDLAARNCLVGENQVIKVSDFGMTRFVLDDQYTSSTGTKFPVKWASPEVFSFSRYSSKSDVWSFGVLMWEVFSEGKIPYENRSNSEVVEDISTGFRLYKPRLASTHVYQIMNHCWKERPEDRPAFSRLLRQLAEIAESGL
The note with it: at 0.1 µM.

Assay [19] addresses Vascular endothelial growth factor receptor 3 (Homo sapiens) (UniProt P35916). As to conditions: at 0.1 µM.
In assay [20] the target is Insulin-like growth factor 1 receptor (Homo sapiens) (UniProt P08069). As to conditions: at 0.1 µM.

The structures appear in SMILES notation.

Sequence of Serine/threonine-protein kinase PLK1 (Homo sapiens) (P53350 whole entry): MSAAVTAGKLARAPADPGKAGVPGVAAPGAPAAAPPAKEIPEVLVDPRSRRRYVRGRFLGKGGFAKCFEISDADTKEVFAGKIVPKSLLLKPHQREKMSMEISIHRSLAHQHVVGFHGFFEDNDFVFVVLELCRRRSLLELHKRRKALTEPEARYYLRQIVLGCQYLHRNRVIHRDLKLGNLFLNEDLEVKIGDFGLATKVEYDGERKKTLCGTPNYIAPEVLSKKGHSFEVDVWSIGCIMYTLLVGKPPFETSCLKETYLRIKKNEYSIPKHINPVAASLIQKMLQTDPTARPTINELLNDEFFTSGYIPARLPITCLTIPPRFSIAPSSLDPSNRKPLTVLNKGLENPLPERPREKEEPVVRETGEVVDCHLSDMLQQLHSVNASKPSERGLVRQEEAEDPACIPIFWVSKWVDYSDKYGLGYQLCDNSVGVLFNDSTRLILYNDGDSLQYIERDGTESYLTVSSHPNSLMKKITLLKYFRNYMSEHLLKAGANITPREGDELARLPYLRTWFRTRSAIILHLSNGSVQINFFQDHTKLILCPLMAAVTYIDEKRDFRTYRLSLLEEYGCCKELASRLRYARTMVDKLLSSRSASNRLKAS
Sequence of Tyrosine-protein kinase Fyn (Homo sapiens) (P06241 2-537 limits assumed): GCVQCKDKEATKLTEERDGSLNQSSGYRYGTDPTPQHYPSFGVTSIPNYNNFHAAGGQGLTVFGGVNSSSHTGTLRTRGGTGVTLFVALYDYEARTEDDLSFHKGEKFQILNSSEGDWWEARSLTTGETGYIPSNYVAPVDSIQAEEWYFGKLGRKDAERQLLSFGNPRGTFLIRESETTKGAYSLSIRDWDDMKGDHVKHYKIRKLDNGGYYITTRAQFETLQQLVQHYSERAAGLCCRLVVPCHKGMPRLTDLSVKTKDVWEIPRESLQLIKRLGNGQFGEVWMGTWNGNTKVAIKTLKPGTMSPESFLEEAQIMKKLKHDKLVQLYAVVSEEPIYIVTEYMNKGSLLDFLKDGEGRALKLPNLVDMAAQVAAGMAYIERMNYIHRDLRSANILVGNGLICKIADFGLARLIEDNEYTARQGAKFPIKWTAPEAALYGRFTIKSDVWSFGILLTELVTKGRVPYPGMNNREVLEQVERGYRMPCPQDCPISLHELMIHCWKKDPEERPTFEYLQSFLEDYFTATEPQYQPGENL
Sequence of Insulin-like growth factor 1 receptor (Homo sapiens) (P08069 31-736 limits assumed): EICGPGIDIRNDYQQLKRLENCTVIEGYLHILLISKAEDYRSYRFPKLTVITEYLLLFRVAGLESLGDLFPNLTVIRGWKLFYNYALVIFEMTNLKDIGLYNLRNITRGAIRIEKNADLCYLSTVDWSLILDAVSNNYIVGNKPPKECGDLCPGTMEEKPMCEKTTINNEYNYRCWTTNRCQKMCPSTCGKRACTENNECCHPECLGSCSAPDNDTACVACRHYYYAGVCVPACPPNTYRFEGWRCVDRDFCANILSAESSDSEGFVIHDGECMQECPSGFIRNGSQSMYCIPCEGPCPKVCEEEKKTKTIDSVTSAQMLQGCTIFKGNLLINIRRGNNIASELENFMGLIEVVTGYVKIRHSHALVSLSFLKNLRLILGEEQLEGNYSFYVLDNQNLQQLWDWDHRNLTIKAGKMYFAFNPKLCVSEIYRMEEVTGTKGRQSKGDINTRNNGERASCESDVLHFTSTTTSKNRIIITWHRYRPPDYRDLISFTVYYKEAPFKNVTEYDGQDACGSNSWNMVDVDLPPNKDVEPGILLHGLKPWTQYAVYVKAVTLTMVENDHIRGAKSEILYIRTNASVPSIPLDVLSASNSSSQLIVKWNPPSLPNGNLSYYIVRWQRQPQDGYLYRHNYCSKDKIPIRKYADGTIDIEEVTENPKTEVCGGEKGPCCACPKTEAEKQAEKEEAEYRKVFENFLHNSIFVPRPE
Sequence of Insulin-like growth factor 1 receptor (Homo sapiens) (P08069 741-1367 limits assumed): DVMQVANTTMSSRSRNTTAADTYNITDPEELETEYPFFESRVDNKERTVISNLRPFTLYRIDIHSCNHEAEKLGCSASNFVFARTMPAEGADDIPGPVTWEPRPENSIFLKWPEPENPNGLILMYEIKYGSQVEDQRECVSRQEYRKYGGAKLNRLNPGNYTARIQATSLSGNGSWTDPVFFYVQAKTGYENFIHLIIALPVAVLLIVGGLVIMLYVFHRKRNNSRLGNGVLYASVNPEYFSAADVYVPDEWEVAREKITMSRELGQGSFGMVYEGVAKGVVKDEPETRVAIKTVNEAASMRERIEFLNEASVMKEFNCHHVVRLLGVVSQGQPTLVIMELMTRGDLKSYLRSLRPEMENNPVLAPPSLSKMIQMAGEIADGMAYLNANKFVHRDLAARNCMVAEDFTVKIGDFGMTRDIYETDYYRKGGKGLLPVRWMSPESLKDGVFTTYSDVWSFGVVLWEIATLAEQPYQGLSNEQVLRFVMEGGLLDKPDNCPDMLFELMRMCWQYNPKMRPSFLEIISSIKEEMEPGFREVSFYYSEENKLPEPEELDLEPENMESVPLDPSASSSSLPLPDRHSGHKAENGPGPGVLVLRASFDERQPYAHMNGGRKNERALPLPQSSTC
Sequence of Vascular endothelial growth factor receptor 3 (Homo sapiens) (P35916 whole entry): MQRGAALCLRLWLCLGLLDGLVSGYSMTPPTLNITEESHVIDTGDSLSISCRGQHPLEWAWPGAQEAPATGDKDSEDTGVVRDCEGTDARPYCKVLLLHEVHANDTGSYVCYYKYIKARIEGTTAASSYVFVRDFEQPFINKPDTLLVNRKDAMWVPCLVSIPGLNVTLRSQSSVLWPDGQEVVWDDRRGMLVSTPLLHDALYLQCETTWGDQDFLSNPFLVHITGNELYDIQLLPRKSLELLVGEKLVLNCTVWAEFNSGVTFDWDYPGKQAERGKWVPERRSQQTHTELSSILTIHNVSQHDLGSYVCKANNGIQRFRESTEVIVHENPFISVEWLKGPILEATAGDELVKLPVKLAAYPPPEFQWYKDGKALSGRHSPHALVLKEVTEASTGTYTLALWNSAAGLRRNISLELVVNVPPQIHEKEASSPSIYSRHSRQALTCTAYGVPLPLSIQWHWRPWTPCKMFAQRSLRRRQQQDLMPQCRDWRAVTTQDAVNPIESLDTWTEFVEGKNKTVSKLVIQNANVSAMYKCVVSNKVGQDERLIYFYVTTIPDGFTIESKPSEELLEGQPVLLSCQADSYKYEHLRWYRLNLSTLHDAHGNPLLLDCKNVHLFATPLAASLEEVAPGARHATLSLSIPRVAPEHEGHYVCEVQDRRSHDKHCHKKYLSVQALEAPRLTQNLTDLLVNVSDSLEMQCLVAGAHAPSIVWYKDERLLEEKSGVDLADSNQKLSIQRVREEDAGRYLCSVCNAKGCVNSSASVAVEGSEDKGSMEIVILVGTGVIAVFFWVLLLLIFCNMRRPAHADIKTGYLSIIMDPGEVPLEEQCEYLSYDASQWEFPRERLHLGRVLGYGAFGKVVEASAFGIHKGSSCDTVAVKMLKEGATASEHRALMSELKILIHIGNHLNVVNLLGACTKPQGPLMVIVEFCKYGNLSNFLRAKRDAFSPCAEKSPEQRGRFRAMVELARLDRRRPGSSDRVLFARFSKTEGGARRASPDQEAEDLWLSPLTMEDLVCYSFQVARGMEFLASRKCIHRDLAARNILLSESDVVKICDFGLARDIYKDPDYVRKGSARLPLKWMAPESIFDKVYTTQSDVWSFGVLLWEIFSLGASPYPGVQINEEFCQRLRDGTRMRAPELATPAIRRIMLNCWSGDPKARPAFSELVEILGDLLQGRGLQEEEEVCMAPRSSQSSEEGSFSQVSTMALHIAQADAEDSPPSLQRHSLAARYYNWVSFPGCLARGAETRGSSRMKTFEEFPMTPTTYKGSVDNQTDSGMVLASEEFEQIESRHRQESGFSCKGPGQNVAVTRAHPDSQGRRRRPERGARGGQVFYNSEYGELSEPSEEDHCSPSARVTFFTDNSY
Sequence of Tyrosine-protein kinase HCK (Homo sapiens) (P08631 2-526 limits assumed): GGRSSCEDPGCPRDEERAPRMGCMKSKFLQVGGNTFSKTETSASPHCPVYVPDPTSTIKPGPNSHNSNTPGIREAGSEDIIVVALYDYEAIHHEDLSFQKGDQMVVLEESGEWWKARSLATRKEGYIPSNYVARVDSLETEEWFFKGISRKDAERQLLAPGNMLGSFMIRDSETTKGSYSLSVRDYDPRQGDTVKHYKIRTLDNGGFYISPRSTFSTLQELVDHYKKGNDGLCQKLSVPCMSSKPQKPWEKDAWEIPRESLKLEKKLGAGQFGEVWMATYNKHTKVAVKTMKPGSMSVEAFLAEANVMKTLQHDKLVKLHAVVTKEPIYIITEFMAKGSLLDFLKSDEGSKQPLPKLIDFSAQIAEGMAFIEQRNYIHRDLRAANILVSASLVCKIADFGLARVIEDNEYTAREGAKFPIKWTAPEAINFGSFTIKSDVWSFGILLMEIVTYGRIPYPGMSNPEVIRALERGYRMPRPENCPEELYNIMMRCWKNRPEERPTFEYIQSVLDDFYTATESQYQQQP

What is called inhibition is the drop in the measured response relative to a control, in per cent. On to `COc1cccc(-n2cnc3c(N/N=C/c4ccncc4)ncnc32)c1`, for which the inhibition in [1] was 5.21%; in [2] it was -1.9%; in assay [3] it was -0.54%; in [4], 0.25%; in [5], 9.6%; in assay [6], -4.88%. Further, the inhibition was 4.43% in [7]; 24.9% in [8]; -0.06% in [9]; 25.6% in assay [10]; 0.9% in assay [11]; 16.3% in [12]. Further, the inhibition in [13] was -8.19%; in assay [14], -2.78%; in assay [15], -4.12%; in assay [16] it was 1%; in assay [17], 0.57%; in [18], -2.76%.
For the molecule `Fc1ccc(-c2c(-c3ccncc3)nc3n2CCS3)cc1`, the inhibition in assay [1] is 4.81%; in assay [2], 2.99%; in assay [3] it was 2.94%; in [4], 5.74%; in assay [5], -4.22%; in [19] it was -5.59%. The inhibition in assay [7] is 1.54%; in [8], 1.37%; in [9] it was -3.03%; in assay [10], 0.5%; in assay [11], 2.36%; in assay [12], 4.87%. Also, the inhibition was -4.27% in assay [20]; -5.03% in assay [13]; 5.99% in [14]; 6.13% in assay [15]; 0.59% in assay [16]; 0.48% in assay [17]. Moreover, the inhibition in assay [18] was -2.9%.
On to `c1ccc(Oc2ccc(Nc3ncc(-c4ccccc4)o3)cc2)cc1`, for which the inhibition is 2.53% in assay [1]; 1.36% in assay [2]; 1.6% in assay [3]; 2.58% in assay [4]; 1.21% in [5]; 3.08% in assay [19]. In addition, the inhibition in assay [6] was found to be 1.93%; in assay [8], 2.76%; in assay [9], 0.57%; in assay [10], 2.97%; in [11] it was 3.85%; in [12], 5.01%. In addition, the inhibition in [20] is 1.77%; in [13], 2.01%; in [14], 4.11%; in assay [15], 2.94%; in [16], -1.75%; in assay [17] it was 1.99%. Further, the inhibition in assay [18] came to 0.89%.
Turning to `CN1CCN(CCCNc2nc3ccc(Oc4ccc(NC(=O)Nc5cc(C(F)(F)F)ccc5F)cc4)cc3[nH]2)CC1`, the inhibition was -1.83% in assay [1]; 1.78% in [2]; 0.98% in [3]; 1.87% in [4]; 1.66% in [5]; -0.49% in [6]. The inhibition in [7] was 3.57%; in assay [8], 17.3%; in assay [9], -4.47%; in [10] it was -1.88%; in [11], 4.66%; in [12], 9.14%. The inhibition in [20] is -9.82%; in [13], -7.78%; in assay [14] it was -3.22%; in assay [16], 1.22%; in [17], 0.55%; in [18], -2.06%.

For the origin of these results see ChEMBL document CHEMBL1961873, “Compounds: GSK PKIS; Assays: Nanosyn kinase panel” (2012).
